Data reported in PubChem BioAssay (Tox21).
Values joined by “and” are separate entries in the source; they are usually repeats but may differ in a detail not shown here. Equal values may be shown once. Records with an inconclusive call do not appear. Active and inactive are the calls of the source. Unless noted, the call rests on the fitted dose curve; in most records, active means well fitted curve in the direction sought with a large enough effect in the repeat runs; inconclusive means weak or mixed curves; inactive means no such curve, though single readings can be large; an effect the other way counts as inactive or inconclusive.

How the values were obtained:
[1] = qHTS assay to identify small molecule agonists of the RXR signaling pathway - cell viability counter screen (AID 1159529); further: nearly all actives have a fitted effect of over 50% in size; further: potency means the concentration at half of the fitted maximal effect
In short: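 HEK 293T RXRa-bla cells, 2% CS-FBS; 5 h settle; cpd 16 h 37 C, 5% CO2; CellTiter-Glo 30 min RT, luminescence. Tetraoctyl ammonium bromide as positive control.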

[2] = qHTS assay to identify small molecule antagonists of the retinoid acid receptor (RAR) signaling pathway - cell viability counter screen (AID 1159551); further: nearly all actives have a fitted effect of over 35% in size; further: potency means the concentration at half of the fitted maximal effect
In short: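 C3RL4 cells were seeded overnight at 37 C, then treated with compounds plus 1 uM (final) retinol for 6 h at 37 C. Viability was read as ATP by CellTiter-Glo luminescence after 30 min at room temperature.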

[3] = qHTS assay to identify small molecule antagonists of the retinoic acid receptor (RAR) signaling pathway (AID 1159552; further: nearly all actives have a fitted effect of over 50% in size; further: potency means the concentration at half of the fitted maximal effect)
In short: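 Cells of the C3RL4 line were seeded, incubated overnight, then dosed with compounds in DMSO followed immediately by retinol (1 uM final). Six hours later luciferase detection reagent went in; signal was measured after 30 min at RT.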

[4] = qHTS assay to identify small molecule antagonists of the estrogen related receptor (ERR) signaling pathway - cell viability counter screen (AID 1224818); further: potency means the concentration at half of the fitted maximal effect;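 further: viability measured after 17.5 h of compound exposure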
In short: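 ERR reporter cells plated 6 h at 37 C/5% CO2, then compounds in DMSO pin-transferred and incubated 17.5 h at 37 C. Viability read as CellTiter-Fluor fluorescence after 30 min at 37 C.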

[5] = qHTS assay to identify small molecule antagonists of the estrogen related receptor signaling pathway with the pleiotropic PPARgamma coactivator (PGC) cell viability counter screen (AID 1224822; further: series mostly up to about 46 µM)
In short: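 PGC/ERR cells were seeded at 2,000 cells/well, rested 6 h at 37 C/5% CO2, then given compounds in DMSO by pin tool and incubated 17.5 h at 37 C. Viability came from CellTiter-Fluor fluorescence after 30 min.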

[6] = qHTS assay to identify small molecule agonists of the retinoic acid receptor (RAR) signaling pathway (AID 1159553); further: potency means the concentration at half of the fitted maximal effect
In short: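 C3RL4 cells carrying a RARE luciferase reporter were plated overnight at 37 C, then exposed to compounds in DMSO for 6 hr at 37 C and 5% CO2. Luminescence was read 30 min after luciferase reagent addition at room temperature.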

[7] = qHTS assay to identify small molecule antagonists of the estrogen related receptor (ERR) signaling pathway (AID 1224819;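 further: luminescence from an ERR-driven luciferase reporter measured with One-Glo reagent; series mostly up to about 46 µM; nearly all actives have a fitted effect of over 50% in size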)
In short: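 ERR reporter cells were plated at 2,000 cells/well and left 6 h at 37 C/5% CO2 before pin-tool transfer of compounds in DMSO. After 18 h at 37 C, One-Glo was added and luminescence was read 30 min later at room temperature.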

[8] = qHTS assay to identify small molecule agonists of the estrogen related receptor (ERR) signaling pathway (AID 1224820); further: potency means the concentration at half of the fitted maximal effect
In short: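 ERR reporter cell line (from NTP), 2,000 cells/well, incubated 6 h before compound addition, then 18 h at 37 C. Luminescence measured 30 min after One-Glo reagent at room temperature.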

[9] = tested on: estrogen-related receptor alpha (ERRalpha) with PGC-1alpha coactivator, human; assay: qHTS assay to identify small molecule antagonists of the estrogen related receptor signaling pathway with the pleiotropic PPARgamma coactivator (PGC) (AID 1224821; calls by dose curve;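 further: series mostly up to about 46 µM; lower luminescence signal means antagonism of PGC/ERR signalling; nearly all actives have a fitted effect of over 50% in size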)
In short: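 PGC/ERR reporter cell line, plated 6 h before compound addition, then exposed 18 h at 37 °C. Luciferase activity read by luminescence 30 min after One-Glo addition; decrease indicates antagonism.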

[10] = qHTS assay to identify small molecule agonists of the estrogen related receptor signaling pathway with the pleiotropic PPARgamma coactivator (PGC) (AID 1224823); further: potency means the concentration at half of the fitted maximal effect
In short: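 PGC/ERR reporter cells seeded 6 h, then exposed to compounds (23 nL in DMSO) for 18 h at 37 C. One-Glo luciferase luminescence read after 30 min at room temperature.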

Measured: Potency

COc1ccc(Cc2nccc3cc(OC)c(OC)cc23)cc1OC
inactive: [1] | [2] | [3] | [4] | [5]

C[C@@H]1CC2=CC(=O)CC[C@@H]2[C@H]2CC[C@@]3(C)[C@@H](CC[C@]3(C)O)[C@@H]21
inactive: [1] | [2] | [6]

O=C1C[C@@H]2OCC=C3CN4CC[C@]56c7ccccc7N1[C@H]5[C@H]2[C@H]3C[C@H]46
inactive: [1] | [2] | [6]

N#Cc1ccc(N(CC(N)=O)CC(F)(F)F)cc1C(F)(F)F
inactive: [1] | [2] | [3] | [6]

Oc1ccc([C@H]2CNCc3c2ccc(O)c3O)cc1O
active: [6] 23.7 µM
inactive: [1] | [2] | [3]

CC(C)Br
inactive: [1] | [3]

O=C(Nc1ccc(F)cc1F)c1cccnc1Oc1cccc(C(F)(F)F)c1
inactive: [1] | [2] | [3] | [6]

N#CCCl
active: [1] 9.08 µM
inactive: [2] | [6]

Cc1ccn2nc(S(=O)(=O)Nc3c(F)cccc3F)nc2n1
inactive: [1] | [2] | [3] | [6]

O=Cc1ccccc1
inactive: [1] | [2] | [3] | [6]

CCC1COC(Cn2cncn2)(c2ccc(Cl)cc2Cl)O1 (configuration not stated)
inactive: [1] | [2] | [6]

CC[N+]1(CC)CCC(OC(=O)C(O)(c2ccccc2)c2ccccc2)C1 (configuration not stated)
inactive: [1] | [2] | [6]

COc1c2c(cc3c1OCO3)CCN(C)C2
inactive: [1] | [2] | [6]

O=[N+]([O-])c1cccc2cccc([N+](=O)[O-])c12
inactive: [1] | [2] | [6]
active: [3] 54.7 µM

CC1CN1 (configuration not stated)
inactive: [1] | [2] | [3] | [6]

CC(C)=CCN1CC[C@@]2(C)c3cc(O)ccc3C[C@@H]1[C@@H]2C
inactive: [1] | [2] | [3] | [6]

COP(=S)(OC)Oc1nc(Cl)c(Cl)cc1Cl
inactive: [1] | [2] | [3] | [6]

BrCCCBr
inactive: [1] | [2] | [3] | [6]

CN1C2CCC(C)(C)C1CC(OC(=O)C(O)(c1cccs1)c1cccs1)C2 (configuration not stated)
inactive: [1] | [2] | [3] | [6]

CN1[C@@H]2CC[C@H]1CC(O)C2 (some centres not stated)
inactive: [1] | [2] | [3] | [6]

Nc1c(Cl)c(Cl)c(Cl)c(Cl)c1Cl
inactive: [1] | [2] | [3] | [6] | [4] | [5]

COC(=O)c1cc(Oc2ccc(Cl)cc2Cl)ccc1[N+](=O)[O-]
inactive: [1] | [2] | [3] | [6]

COC(=O)c1ccccc1S(=O)(=O)NC(=O)Nc1nc(C)nc(OC)n1
inactive: [1] | [2] | [3] | [6]

S=C=Nc1ccccc1
active: [6] 70.8 µM
inactive: [1] | [2] | [3]

Nc1ccc(Cl)cc1C(=O)c1ccccc1F
inactive: [1] | [2] | [6]

Nc1ccc(N=Nc2ccccc2)cc1
active: [6] 0.386 µM | [4] 31.8 µM | [8] 10.1 µM | [10] 14.2 µM
not listed: [5]
inactive: all other assays above

ClC(Cl)C(Cl)(Cl)Cl
inactive: [1] | [2] | [3] | [6]

[O]=[Cr](=[O])([OH])[O][Cr](=[O])(=[O])[OH]
active: [1] 0.0027 µM | [2] 17.4 µM and 27.3 µM
inactive: [6]

CN/C(=N\[N+](=O)[O-])NCc1cnc(Cl)s1
inactive: [1] | [2] | [3] | [6]

O=C(N[C@H]1N=C(c2ccccc2F)c2cccc3c2N(CC3)C1=O)c1cc2ccccc2[nH]1
inactive: [1] | [2] | [3] | [6]

Nc1nc(N)nc(Cl)n1
inactive: [1] | [2] | [3] | [6]

CCC[CH2][Sn]([CH2]CCC)([O]C(C)=O)[O]C(C)=O
inactive: [2]
active: [3] 0.138 µM

CC(C)NCC(O)c1ccccc1Cl (configuration not stated)
inactive: [2] | [3]

CC(=O)[O-].CC(=O)[O-].O.O.[Zn+2]
inactive: [2]
